Outcome and AC50 data for four compounds are collected here from PubChem BioAssay (EPA / NIEHS).

Usually AC50 stands for the midpoint of the concentration-response curve, whichever way the signal moves.

Test [1] can be described thus: ATG_PBREM_CIS: Attagene CIS-FACTORIAL HepG2 Assay for human Phenobarbital-responsive Enhancer Module (PBREM) (AID 2282955). Particulars: HepG2 PBREM cis-reporter, Attagene multiplexed transcription; actives raise or lower the signal. The method, boiled down:
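HepG2 cells transiently transfected with multiple cis-regulated reporter units measure endogenous transcription factor activity; 24 h compound exposure. Reporter mRNA quantified by RT-PCR, fluorescent labelling, HpaI digestion and capillary electrophoresis; bidirectional fit versus DMSO.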

The target of test [2] is Paired box protein Pax-6 (Homo sapiens) (UniProt P26367). Put plainly: ATG_Pax6_CIS: Attagene CIS-FACTORIAL HepG2 Assay for human Paired Box 6 (PAX6) (AID 2282956). The following applies: HepG2 CIS-FACTORIAL PAX6 reporter transcription, RNA readout; actives raise or lower the signal. Put shortly: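 Read-out is reporter transcript level, measured by RT-PCR with fluorescent primer extension and capillary electrophoresis after 24 h dosing of transfected HepG2 cells. Activity in either direction fitted relative to DMSO control.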

The nature of test [3]: ATG_PPRE_CIS: Attagene CIS-FACTORIAL HepG2 Assay for human Peroxisome Proliferator-activated Response Element (PPRE) (AID 2282958). The following applies: HepG2 PPRE cis-element reporter, Attagene transcription factor profiling; actives raise or lower the signal. Put shortly:
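HepG2 cells are transiently transfected with multiplexed cis-promoter reporter units to report endogenous PPAR activity. After 24 h dosing, reporter mRNA is read by RT-PCR and capillary electrophoresis. Fitting is bidirectional against DMSO.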

The nature of test [4]: ATG_RORE_CIS: Attagene CIS-FACTORIAL HepG2 Assay for human RAR-related Orphan Receptor Element (RORE) (AID 2282959). Particulars: HepG2 Attagene cis-factorial RORE reporter, mRNA; actives raise or lower the signal. Put shortly: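 HepG2 cells carrying transiently transfected cis-regulated reporter units; RORE-driven reporter mRNA quantified 24 h post-dosing by RT-PCR, 6-FAM primer extension, HpaI digestion and capillary electrophoresis. Bidirectional fit versus DMSO.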

Test [5] in a line: ATG_Sox_CIS: Attagene CIS-FACTORIAL HepG2 Assay for human SRY-box transcription factor (SOX) (AID 2282960). The following applies: HepG2 Attagene cis-factorial SOX reporter, mRNA; actives raise or lower the signal. Put shortly: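 HepG2 cells transiently transfected with multiple cis-regulated reporter units, then dosed for 24 h. Reporter mRNA quantified by RT-PCR, fluorescent labelling, HpaI digestion and capillary electrophoresis; bidirectional fit versus DMSO.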

Test [6] deals with Transcription factor Sp1 (Homo sapiens) (UniProt P08047). Kind of test: ATG_Sp1_CIS: Attagene CIS-FACTORIAL HepG2 Assay for human Specificity Protein 1 (Sp1) (AID 2282961). Particulars: HepG2 Sp1 cis-reporter transcription, actives raise or lower the signal. Put shortly: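 HepG2 cells transiently transfected with multiplexed cis-regulated reporter constructs, chemical exposure 24 h. Reporter mRNA quantified by RT-PCR with capillary electrophoresis; bidirectional fit relative to DMSO.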

Test [7] can be described thus: ATG_SREBP_CIS: Attagene CIS-FACTORIAL HepG2 Assay for human Sterol Regulatory Element Binding (SREBP) (AID 2282962). The following applies: HepG2 Attagene cis-factorial SREBP reporter, mRNA; actives raise or lower the signal. The method, boiled down:
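Endogenous SREBP activity read as cis-element-driven reporter transcript in transiently transfected HepG2, 24 h post-dosing; quantified via RT-PCR plus capillary electrophoresis of fluorescent fragments. Gain or loss of signal fitted relative to DMSO baseline.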

Test [8] deals with Signal transducer and activator of transcription 3 (Homo sapiens) (UniProt P40763). Put plainly: ATG_STAT3_CIS: Attagene CIS-FACTORIAL HepG2 Assay for human Signal Transducer and Activator of Transcription 3 (STAT3) (AID 2282963). Particulars: HepG2, Attagene cis-factorial STAT3 reporter transcription; actives raise or lower the signal. The method, boiled down: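 Cis-factorial format: endogenous transcription factors in HepG2 drive transfected reporter units. After 24 h treatment, reporter RNA was reverse-transcribed, amplified, FAM-labelled and HpaI-digested before CE analysis; activity scored in both directions against DMSO.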

Test [9] is described as follows: ATG_TA_CIS: Attagene CIS-FACTORIAL HepG2 Assay for human TA Basal Promoter (AID 2282964). Particulars: HepG2 Attagene CIS-factorial TA basal promoter reporter; actives raise or lower the signal. The method, boiled down:
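HepG2 cells transiently transfected with multiple reporter units under cis promoter elements, reporting endogenous transcription factor activity; this endpoint tracks the TA basal promoter as background control. Reporter mRNA after 24 h dosing measured by RT-PCR/capillary electrophoresis; bidirectional fits versus DMSO.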

Test [10] in a line: ATG_TCF_b_cat_CIS: Attagene CIS-FACTORIAL HepG2 Assay for human T-Cell-Factor with beta-catenin (TCF/b-cat) (AID 2282965). The following applies: HepG2 TCF/beta-catenin cis-reporter transcription, actives raise or lower the signal. The method, boiled down:
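Endogenous TCF/LEF activity read as reporter transcript level via RT-PCR and capillary electrophoresis fluorescence in transfected HepG2, 24 h exposure; gain or loss of signal fitted against DMSO controls.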

A short description of test [11]: ATG_TAL_CIS: Attagene CIS-FACTORIAL HepG2 Assay for human TAL Basal Promoter (AID 2282966).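 Note: background control endpoint measuring basal TAL promoter reporter mRNA not a specific factor.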 The following applies: HepG2 Attagene cis-factorial TAL promoter reporter; actives raise or lower the signal. The method, boiled down:
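Human hepatoma HepG2 cells, transfected with promoter-regulated reporter units, were treated 24 h. Reporter transcript levels, measured through RT-PCR and capillary electrophoresis, were fitted for gain or loss relative to DMSO.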

Test [12] in a line: ATG_TGFb_CIS: Attagene CIS-FACTORIAL HepG2 Assay for human Transforming Growth Factor (TGF) (AID 2282967). Particulars: HepG2 Attagene CIS TGFb reporter, mRNA transcription; actives raise or lower the signal. The method, boiled down: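 HepG2 cells transiently transfected with cis-promoter-driven multiple reporter units measure endogenous TF activity; reporter mRNA quantified at 24 h by RT-PCR, FAM labeling, HpaI digestion and capillary electrophoresis. Bidirectional fit vs DMSO.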

Test [13] in a line: ATG_VDRE_CIS: Attagene CIS-FACTORIAL HepG2 Assay for human Vitamin D Receptor Element (VDRE) (AID 2282968). Particulars: HepG2 VDRE cis-reporter transcription, actives raise or lower the signal. The method, boiled down:
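Measures endogenous factor activity through cis-element-driven reporter transcripts in transiently transfected HepG2. Cells are treated 24 h; reporter mRNA is quantified by RT-PCR and capillary electrophoresis; fitting is bidirectional.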

Test [14] concerns the target X-box-binding protein 1 (Homo sapiens) (UniProt P17861). Kind of test: ATG_Xbp1_CIS: Attagene CIS-FACTORIAL HepG2 Assay for human X-box Binding Protein 1 (XBP1) (AID 2282972). Particulars: HepG2 XBP1 cis-element reporter, Attagene multiplex; actives raise or lower the signal. The method, boiled down:
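Reporter transcripts were quantified by RT-PCR with fluorescent primer extension and capillary electrophoresis after 24 h chemical exposure. Cells: transiently transfected HepG2 carrying cis-regulated reporter constructs; data fitted bidirectionally relative to DMSO.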

Test [15] in a line: ATG_PXRE_CIS: Attagene CIS-FACTORIAL HepG2 Assay for human Pregnane X Receptor Element (PXRE) (AID 2282957). The following applies: HepG2 Attagene CIS-FACTORIAL PXRE reporter, mRNA; actives raise or lower the signal. The method, boiled down: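 Bidirectional activity, baselined to DMSO, derived from reporter mRNA fluorescence (RT-PCR plus capillary electrophoresis) in HepG2 cells bearing cis-promoter reporter units, 24 h exposure.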

Test [16] has as its target Nuclear receptor subfamily 1 group I member 3 (Homo sapiens) (UniProt Q14994). Kind of test: ATG_CAR_TRANS: Attagene TRANS-FACTORIAL HepG2 Assay for human Constitutive Androstane Receptor (CAR) (AID 2282969; active = hit-call score of the fitted dose curve at least 0.9, where 1 is the maximum;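 note: activators raise reporter mRNA above DMSO so AC50 marks induction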). The following applies: HepG2 Attagene TRANS-FACTORIAL CAR reporter. The method, boiled down:
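Signal is reporter mRNA induction relative to DMSO, measured 24 h after dosing by RT-PCR with fluorescent primer extension and capillary electrophoresis. Human HepG2 liver cells carried transiently transfected chimeric NR-Gal4/GAL4-UAS reporter constructs.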

Test [17] in a line: ATG_M_19_TRANS: Attagene TRANS-FACTORIAL HepG2 Assay for M19 Transcription Factor (Internal Marker) (AID 2282974; active = hit-call score of the fitted dose curve at least 0.9, where 1 is the maximum). The following applies: HepG2 Attagene TRANS-FACTORIAL M19 internal marker reporter. Put shortly:
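HepG2 transiently transfected with GAL4-UAS multiplex reporter constructs, exposed 24 h; reporter RNA quantified by RT-PCR, 6-FAM labeling, HpaI digestion and capillary electrophoresis; internal background marker fitted upward versus DMSO.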

Test [18] can be described thus: ATG_GAL4_TRANS: Attagene TRANS-FACTORIAL HepG2 Assay for GAL4 (Internal Marker) (AID 2282976; active = hit-call score of the fitted dose curve at least 0.9, where 1 is the maximum). The following applies: HepG2 Attagene TRANS GAL4 internal marker reporter. The method, boiled down:
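Liver HepG2 line bearing multiplexed GAL4-UAS reporter constructs; 24 h chemical treatment. Transcripts were quantified as fluorescent fragments on capillary electrophoresis after RT-PCR and HpaI cut, with activity fitted upward from DMSO.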

In test [19] the target is Estrogen receptor (Homo sapiens) (UniProt P03372). Put plainly: ATG_ERa_TRANS: Attagene TRANS-FACTORIAL HepG2 Assay for human Estrogen Receptor alpha (ERa) (AID 2282970; active = hit-call score of the fitted dose curve at least 0.9, where 1 is the maximum). Particulars: HepG2 Attagene TRANS ERa GAL4 reporter, mRNA. The method, boiled down: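 Signal derives from fluorescence of labelled reporter PCR fragments separated by capillary electrophoresis. HepG2 cells transiently carrying multiple GAL4-UAS reporter units were treated 24 hours, and induction above DMSO baseline was fitted as activity.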

Records with an inconclusive call do not appear. The source made the active and inactive calls. Rule for the calls, unless noted: active = hit-call score of the fitted dose curve at least 0.9, where 1 is the maximum; inactive = score below 0.9.

Chain of Transcription factor Sp1 (Homo sapiens) (P08047 whole entry, looked up): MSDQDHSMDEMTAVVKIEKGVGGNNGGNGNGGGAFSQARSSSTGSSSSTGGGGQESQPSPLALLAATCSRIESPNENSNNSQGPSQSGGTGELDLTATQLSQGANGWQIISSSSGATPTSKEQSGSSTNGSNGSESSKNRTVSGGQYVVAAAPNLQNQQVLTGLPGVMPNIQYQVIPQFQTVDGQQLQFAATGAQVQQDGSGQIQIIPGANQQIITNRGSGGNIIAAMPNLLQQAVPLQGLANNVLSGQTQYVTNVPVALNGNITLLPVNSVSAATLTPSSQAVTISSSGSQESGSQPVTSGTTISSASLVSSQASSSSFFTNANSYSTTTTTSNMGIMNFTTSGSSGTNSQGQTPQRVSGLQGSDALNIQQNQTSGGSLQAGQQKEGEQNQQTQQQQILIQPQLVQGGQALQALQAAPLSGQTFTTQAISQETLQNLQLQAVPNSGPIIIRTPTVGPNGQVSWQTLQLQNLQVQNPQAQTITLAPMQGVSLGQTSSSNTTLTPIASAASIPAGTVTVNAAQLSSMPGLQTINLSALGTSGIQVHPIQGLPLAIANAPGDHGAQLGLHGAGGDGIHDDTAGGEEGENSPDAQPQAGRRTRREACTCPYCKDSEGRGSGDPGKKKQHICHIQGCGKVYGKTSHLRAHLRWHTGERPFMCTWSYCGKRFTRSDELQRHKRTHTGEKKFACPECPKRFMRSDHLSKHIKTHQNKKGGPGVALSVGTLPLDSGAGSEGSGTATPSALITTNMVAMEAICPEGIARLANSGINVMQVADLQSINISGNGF
Chain of X-box-binding protein 1 (Homo sapiens) (P17861 whole entry, looked up): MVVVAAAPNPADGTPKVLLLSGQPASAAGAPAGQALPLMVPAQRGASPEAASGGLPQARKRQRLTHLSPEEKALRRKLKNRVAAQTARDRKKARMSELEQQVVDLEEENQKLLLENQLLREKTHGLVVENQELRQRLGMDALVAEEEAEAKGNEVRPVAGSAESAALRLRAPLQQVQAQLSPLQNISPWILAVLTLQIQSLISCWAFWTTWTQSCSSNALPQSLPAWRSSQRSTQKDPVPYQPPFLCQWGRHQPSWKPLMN
Chain of Paired box protein Pax-6 (Homo sapiens) (P26367 whole entry, looked up): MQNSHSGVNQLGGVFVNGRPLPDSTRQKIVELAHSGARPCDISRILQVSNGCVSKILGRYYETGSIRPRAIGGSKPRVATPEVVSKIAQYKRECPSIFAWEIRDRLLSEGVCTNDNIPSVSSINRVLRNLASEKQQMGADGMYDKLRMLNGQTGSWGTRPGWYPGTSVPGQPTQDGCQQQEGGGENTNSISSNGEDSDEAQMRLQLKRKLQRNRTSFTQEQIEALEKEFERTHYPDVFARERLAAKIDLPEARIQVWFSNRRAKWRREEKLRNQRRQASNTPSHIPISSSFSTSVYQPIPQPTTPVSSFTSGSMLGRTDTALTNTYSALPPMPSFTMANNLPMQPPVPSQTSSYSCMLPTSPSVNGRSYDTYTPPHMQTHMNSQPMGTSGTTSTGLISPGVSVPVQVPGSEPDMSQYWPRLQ
Chain of Signal transducer and activator of transcription 3 (Homo sapiens) (P40763 whole entry, looked up): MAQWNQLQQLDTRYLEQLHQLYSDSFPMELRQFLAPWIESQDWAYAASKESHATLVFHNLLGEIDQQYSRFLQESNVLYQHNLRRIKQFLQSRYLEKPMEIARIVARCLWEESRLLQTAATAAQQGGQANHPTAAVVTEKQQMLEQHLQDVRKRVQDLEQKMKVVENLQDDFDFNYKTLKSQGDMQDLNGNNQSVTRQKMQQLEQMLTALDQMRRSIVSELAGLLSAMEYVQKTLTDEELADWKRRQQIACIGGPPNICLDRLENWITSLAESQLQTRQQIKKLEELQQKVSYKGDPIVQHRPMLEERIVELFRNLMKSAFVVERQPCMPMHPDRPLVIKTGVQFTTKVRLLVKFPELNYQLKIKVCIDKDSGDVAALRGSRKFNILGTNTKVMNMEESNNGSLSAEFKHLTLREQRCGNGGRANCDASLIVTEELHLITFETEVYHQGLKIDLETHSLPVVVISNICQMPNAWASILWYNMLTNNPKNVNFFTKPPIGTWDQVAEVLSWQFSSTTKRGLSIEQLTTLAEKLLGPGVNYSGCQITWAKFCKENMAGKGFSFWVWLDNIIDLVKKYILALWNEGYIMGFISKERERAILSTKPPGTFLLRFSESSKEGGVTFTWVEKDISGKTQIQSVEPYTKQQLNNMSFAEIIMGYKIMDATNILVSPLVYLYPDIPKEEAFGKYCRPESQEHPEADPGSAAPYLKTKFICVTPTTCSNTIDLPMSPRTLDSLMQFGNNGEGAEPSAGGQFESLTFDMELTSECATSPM
Chain of Nuclear receptor subfamily 1 group I member 3 (Homo sapiens) (Q14994 whole entry, looked up, the tested form may be a part): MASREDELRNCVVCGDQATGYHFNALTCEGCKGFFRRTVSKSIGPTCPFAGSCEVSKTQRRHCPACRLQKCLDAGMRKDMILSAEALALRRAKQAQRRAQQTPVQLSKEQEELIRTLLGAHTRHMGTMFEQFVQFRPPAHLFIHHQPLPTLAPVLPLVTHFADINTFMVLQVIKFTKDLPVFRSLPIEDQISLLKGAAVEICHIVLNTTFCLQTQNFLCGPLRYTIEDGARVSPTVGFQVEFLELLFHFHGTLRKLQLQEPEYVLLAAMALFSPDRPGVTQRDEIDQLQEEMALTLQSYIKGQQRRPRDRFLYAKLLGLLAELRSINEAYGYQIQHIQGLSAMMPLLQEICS
Chain of Estrogen receptor (Homo sapiens) (P03372 whole entry, looked up, the tested form may be a part): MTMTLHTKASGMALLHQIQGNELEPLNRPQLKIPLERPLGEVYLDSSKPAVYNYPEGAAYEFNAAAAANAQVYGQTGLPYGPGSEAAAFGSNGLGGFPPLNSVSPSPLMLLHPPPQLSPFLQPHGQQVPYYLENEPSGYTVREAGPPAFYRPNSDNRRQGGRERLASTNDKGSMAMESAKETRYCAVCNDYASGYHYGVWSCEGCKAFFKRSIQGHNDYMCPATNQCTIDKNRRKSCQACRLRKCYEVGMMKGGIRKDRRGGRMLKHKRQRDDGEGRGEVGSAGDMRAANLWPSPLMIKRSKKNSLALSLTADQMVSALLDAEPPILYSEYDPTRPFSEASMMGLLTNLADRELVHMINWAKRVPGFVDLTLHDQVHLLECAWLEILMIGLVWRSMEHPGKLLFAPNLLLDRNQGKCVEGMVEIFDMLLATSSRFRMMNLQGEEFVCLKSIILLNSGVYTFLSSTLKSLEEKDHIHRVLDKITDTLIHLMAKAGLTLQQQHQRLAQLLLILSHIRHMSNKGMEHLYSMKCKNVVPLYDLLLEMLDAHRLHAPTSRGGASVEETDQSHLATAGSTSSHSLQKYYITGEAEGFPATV

Consider `CC(C)C(=O)OCCOc1ccccc1`, for which the result in test [1], in test [2], in test [3], in test [4], in test [5] and in test [6] was inactive. In addition, the outcome in [7], in test [8], in [9], in test [10], in test [11] and in test [12] was inactive. Moreover, the compound was called inactive in test [13] and in test [14].
Consider `[Cl][Sc]([Cl])[Cl]`, for which the outcome in [1], in test [2], in test [15], in [5], in [6] and in [7] was inactive. Moreover, the result in test [8], in test [9], in test [10], in [11], in [12] and in test [13] was inactive. The outcome in test [16], in test [14], in test [17] and in test [18] was inactive.
As for `COc1cc(O)c(C(=O)c2ccccc2)cc1S(=O)(=O)O`, the result in test [1], in [2], in test [3], in [4], in test [5] and in test [6] was inactive. Besides, the result in test [7], in [8], in test [9], in [10], in test [11] and in test [12] was inactive. Moreover, the result in test [13], in test [16], in test [19], in [14] and in [18] was inactive.
`C=C1C[C@H]2[C@@H]3C=C(C)C4=CC(=O)CC[C@]4(C)[C@H]3CC[C@]2(C)[C@@]1(OC(C)=O)C(C)=O`: the AC50 is 113 µM (active) in test [1]; 63 µM (active) in test [2]; 3.44 µM (active) in test [15]; 63 µM (active) in [7]; 50.8 µM (active) in test [9]; 18.9 µM (active) in test [10]. Moreover, the AC50 in test [11] was 52.8 µM (active); in test [14], 88 µM (active). Also, the call in [5], in test [6], in [8], in [12], in [17] and in test [18] was inactive.
